The list is not random: actives were taken first. Their share in the collection is about 2.4%.
POLI inh: blocks human DNA polymerase iota activity; Q9UNA4; Pol iota fluorescent replication assay, 10 min; Potency, µM (doses to about 115 µM), inactives show at the highest dose activity, negative = inhibition, usual class: inhibitors; 390,000 compounds, 1% hits; AID 588590
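Fluorescent replication assay read twice, at 0 min and 10 min after adding 50 nM (final) substrate. Enzyme (10 nM) and compounds were first incubated 15 min at room temperature; enzyme-free buffer wells were negative controls.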
L3MBTL1 block: blocks human L3MBTL1; Q9Y468; Potency, µM (highest dose often 57.1 µM), for inactives: top-dose activity, negative = inhibition, hits mostly inhibitors; AlphaScreen L3MBTL1–H3K9me1 peptide binding; AID 485360; 230,000 compounds, 0.66% hits; further: on the % scale 0 is the no-effect control and ±100 the full control effect; nearly all actives have a fitted effect of over 60% in size
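AlphaScreen proximity signal between nickel-chelate acceptor and streptavidin donor beads (final 10 ug/mL) reports binding of 50 nM L3MBTL1 to 75 nM biotin-H3 K9me1 peptide; complex incubated with compounds 30 min at room temperature; cefsulodin titration as control.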
Pol kappa inh: inhibitors of human DNA polymerase kappa. Potency, µM (series often up to 107 µM), for inactives: at the top dose activity, negative = inhibition, actives largely listed as inhibitors. 400,000 compounds, 0.53% hits. Q9UBT6. purified Pol kappa, fluorescent DNA synthesis assay, 10 min; further: on the % scale 0 is the no-effect control and ±100 the full control effect
Target sequence (Q9UBT6 whole entry, looked up): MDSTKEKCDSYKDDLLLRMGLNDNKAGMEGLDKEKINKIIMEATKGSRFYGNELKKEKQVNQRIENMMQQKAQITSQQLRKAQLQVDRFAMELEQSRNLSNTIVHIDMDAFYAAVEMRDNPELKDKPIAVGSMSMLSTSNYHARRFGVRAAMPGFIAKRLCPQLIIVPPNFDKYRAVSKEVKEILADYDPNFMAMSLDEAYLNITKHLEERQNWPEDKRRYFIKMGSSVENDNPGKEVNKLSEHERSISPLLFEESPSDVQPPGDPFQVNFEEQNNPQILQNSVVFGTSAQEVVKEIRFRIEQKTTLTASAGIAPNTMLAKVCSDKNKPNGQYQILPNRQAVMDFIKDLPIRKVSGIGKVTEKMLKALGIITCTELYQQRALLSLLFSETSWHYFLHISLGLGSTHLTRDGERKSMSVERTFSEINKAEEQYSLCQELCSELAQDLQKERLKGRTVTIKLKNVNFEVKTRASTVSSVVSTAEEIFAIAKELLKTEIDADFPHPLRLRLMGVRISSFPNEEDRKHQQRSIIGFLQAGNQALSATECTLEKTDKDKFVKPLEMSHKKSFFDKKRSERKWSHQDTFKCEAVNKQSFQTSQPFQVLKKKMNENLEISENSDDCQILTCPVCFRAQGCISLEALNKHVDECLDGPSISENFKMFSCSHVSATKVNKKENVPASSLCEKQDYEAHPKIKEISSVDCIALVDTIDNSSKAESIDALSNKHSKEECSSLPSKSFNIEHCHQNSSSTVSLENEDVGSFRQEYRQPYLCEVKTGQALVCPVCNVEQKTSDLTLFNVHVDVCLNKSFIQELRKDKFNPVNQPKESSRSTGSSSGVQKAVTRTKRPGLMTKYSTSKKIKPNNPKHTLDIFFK
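Here, compound and 10 nM enzyme are combined for 15 min at room temperature; adding 50 nM substrate (final) starts DNA synthesis, tracked by fluorescence at 0 and 10 min against buffer-only wells.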
POLH inh: inhibitors of human DNA polymerase eta. recombinant Pol eta, fluorescent DNA replication assay. Q9Y253. 390,000 compounds, 1.2% hits. AID 588591. Potency, µM (doses to about 114 µM), for the others: at the top dose activity change, negative = inhibition, usual class: inhibitors; further: on the % scale 0 is the no-effect control and ±100 the full control effect
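Pol eta at 10 nM preincubated with compounds 15 min at room temperature; reaction started with fluorescent substrate (50 nM final) and read kinetically at 0 and 10 min.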
Pol beta inh: inhibitors of human DNA polymerase beta. Potency, µM (doses to about 114 µM), for the others: at the highest dose activity change, negative = inhibition, most hits filed as inhibitors. 340,000 compounds, 1.3% hits. AID 485314. P06746. Pol beta primer extension/strand displacement, fluorescence kinetic; further: on the % scale 0 is the no-effect control and ±100 the full control effect
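Pol beta (10 nM) was preincubated with compound for 15 min at room temperature. The reaction was then started with 50 nM substrate and read immediately and after a further 10 min at room temperature.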
The depositor's hits bear a star; ? = inconclusive; nt = no result given; ! = not active in a repeat; [ ] = dose if it differs, or a comment. The call rests on the fitted dose curve; in most records, active means well fitted curve in the direction sought with a large enough effect; inconclusive means small, poorly fitted or top-dose-only effect, or another doubt; inactive means no such curve, though single readings can be large; an effect the other way counts as inactive or inconclusive. Potency means the concentration at half of the fitted maximal effect.

SMILES	POLI inh	L3MBTL1 block	Pol kappa inh	POLH inh	Pol beta inh
O=C1C(=O)c2ncccc2-c2cccnc21	nt	nt	8.9µM*	nt	nt
COc1ccc(C(=O)Nc2cccc(NC(C)=O)c2)cc1OC	?	4%	?	?	8.9µM*
Nc1ccc(O)c([N+](=O)[O-])c1	79µM*	?	-24%	-13%	nt
CCc1ccc(NC(=O)C(C)Sc2nc(-c3ccco3)c(C#N)c(=O)[nH]2)cc1 (configuration not stated)	?	nt	-39%	18µM*	-17%
CCOC(=O)C1=C(CN2CCN(c3cc(C)ccc3C)CC2)NC(=O)NC1c1ccccc1 (configuration not stated)	10%	nt	-12%	?	0%
CC(C)OC(=O)c1cccnc1SCC(=O)Nc1ccc(C(F)(F)F)cc1Cl	1%	nt	-9%[60.1 µM]	-7%	2%
CCOC(=O)N1CCN(S(=O)(=O)c2ccc3[nH]cc(C(=O)O)c(=O)c3c2)CC1	2%	-2%	8%	?	?
Cc1ccc(NC(=O)Nc2cn(C)c(=O)c3ccccc23)c(Cl)c1	71µM*	nt	-14%	5%	?
OCCN1CCN(c2ncnc3c2c(-c2ccccc2)cn3-c2ccc(F)cc2)CC1	153%	nt	-2%	-1%	2%
CC(C)c1ccc(/C=C2\SC(=O)N(CC(=O)NC3CCS(=O)(=O)C3)C2=O)cc1 (configuration not stated)	16µM*	nt	-16%	50µM*	?
Cc1ccc(NC(=O)c2cc(-c3cccs3)nc3ccccc23)nc1	-18%	14%	-3%	-16%	?
Cc1cccc(N2CC(C(=O)Nc3nnc(SCC(=O)N4CCOCC4)s3)CC2=O)c1 (configuration not stated)	?	nt	-27%	45µM*	28µM*
Cn1nnnc1Sc1ncnc2scc(-c3ccccc3)c12	?	nt	-12%	?	28µM*
CCN(CC)CCNC(=O)c1cc2c(-c3cccc(OC)c3)nn(C)c2s1	?	nt	14%	-10%	71µM*
O=c1c2oc3ccccc3c2n(Cc2cccc(F)c2)c(=O)n1Cc1ccc2c(c1)OCO2	2%	nt	-16%	-18%	-1%
O=C1CCCC2=C1C(c1ccc(O)c(O)c1)Nc1ccc3ccccc3c12 (configuration not stated)	79µM*	nt	?	?	nt
COCCN(CCOC)Cc1c(O)ccc2c1O/C(=C\c1ccco1)C2=O	?	nt	?	?	10µM*
CCN(CCCNC(=O)c1cc2cc3ccc(OC)cc3nc2s1)c1cccc(C)c1	79µM*	nt	?	?	4µM*
O=[N+]([O-])c1cc(Cl)c2cccnc2c1O	91%	32µM*	-13%	-13%	-23%
COc1ccc(NC(=O)NNC(=O)c2ccc(-c3ccccc3)cc2)c(OC)c1	-15%	nt	-6%	-16%	1%
Cc1cc(C)c2nc(N3CCCN(C(=O)c4ccco4)CC3)c(C#N)cc2c1	-11%	-22%	-20%	?	40µM*
COc1cc(/C=C2\C(=O)N(c3ccc(NC(C)=O)cc3)N=C2c2ccccc2)ccc1O	?	-3%	-10%	10%	49%
Cc1ccc(Nc2ccc(N)cc2S(=O)(=O)O)cc1	?	?	-1%	40µM*	?
C=CCSc1nnc2nc3c(nn12)c1cc(C)ccc1n3CC=C	?	-16%	2%	?	25µM*
CC(C)OC(=O)c1cc(-c2ccc(C=O)o2)ccc1Cl	7%	-2%	-8%	?	20µM*
SMILES	POLI inh	L3MBTL1 block	Pol kappa inh	POLH inh	Pol beta inh
O=C(CCN1C(=O)c2ccccc2C1=O)NCc1ccco1	50µM*	nt	-7%	?	1%
CC[C@@H](C)[C@@H](CO[C@@H](Cc1ccccc1)C(=O)N[C@@H](CCS(C)(=O)=O)C(=O)OC(C)C)NC[C@@H](N)CS	nt	nt	23%[60.1 µM]	nt	nt
Cc1ccc(NC(=O)c2nc(S(C)(=O)=O)ncc2N(Cc2ccccc2)Cc2ccco2)c(C)c1	10%	nt	-3%	-13%	?
CCN(CC)C(=O)Oc1ccc(Cl)c2cccnc12	32%	7%	-15%	-7%	23%
CC1=C(c2ccc(C(C)C)cc2)S(=O)(=O)N=C1N1CCN(C(=O)c2ccco2)CC1	50µM*	nt	?	-19%	-16%
COc1ccc(-c2cc(C(F)(F)F)nc(SCC(=O)NC(C)c3ccccc3)n2)cc1 (configuration not stated)	-21%	nt	-14%	7%	-5%
CCC1CN(C(=O)N2CCC(C(=O)NCc3cccc(F)c3)CC2)c2cc(C)ccc2O1 (configuration not stated)	79µM*	nt	?	-8%	-23%
NCCc1nc2cccnc2n1-c1ccccc1	39%	nt	-3%[60.1 µM]	-14%	7%
Cc1cc2ccccn2c1C(=O)c1nc(NCc2ccccc2)ncc1Cl	79µM*!	?	4%	-12%	4%
N#Cc1ccsc1NC(=O)COc1ccc(-c2nnco2)cc1	?	-11%	-41%	20µM*	?
Cc1nn(-c2ccccc2)c(Cl)c1/C=N/Nc1ccc(Cl)c(C(=O)O)c1	77%	-5%	-24%	6%	29%
CC(=O)Nc1ccc(NC(=O)C(c2ccccc2)N2Cc3ccccc3C2=O)cc1 (configuration not stated)	-21%	nt	-5%	-7%	12%
CCC(C(=O)Nc1cc(-c2cn3cccnc3n2)ccc1C)c1ccccc1 (configuration not stated)	-23%	nt	0%[60.1 µM]	13%	40µM*
CCOC(=O)c1cnn(-c2nc(SC)nc3sc4c(c23)CCC4)c1N	?	?	-15%	?	10µM*
O=C(O)c1ccc(CSCc2ccccc2)o1	nt	nt	nt	-1%	nt
NC(CSC(c1ccccc1)(c1ccccc1)c1cccc2ccccc12)C(=O)O (configuration not stated)	?	nt	?	20µM*	nt
O=[N+]([O-])c1cccc(C2=N[C@@H](Cc3ccccc3)CO2)c1	nt	nt	-14%	nt	nt
O=c1[nH]c(SCc2ccccc2)ncc1S(=O)(=O)c1ccccc1	15%	nt	-16%	nt	nt
N[C@H](CSC(c1ccccc1)(c1ccccc1)c1ccccc1)C(=O)O	nt	nt	-15%[60.1 µM]	nt	nt
O=c1/c(=C\c2cc([N+](=O)[O-])cc([N+](=O)[O-])c2O)sc2nc3ccccc3n12	?	nt	?	?	18µM*
COCCCn1c(=O)/c(=C\c2ccccc2OC(F)F)s/c1=C(/C#N)C(=O)NC(C)C	1%	-1%	-3%	-6%	-7%
